KOR antag MB: OPRK1 (human) antagonism, Maybridge screen; P41145; OPRK1 cells, antagonist mode, fluorescence readout; inhibition, % at 9 µM; actives 0.4% (n = 16,000); in the data active = inhibition above about 50%
Luminol counter: quenches luminol chemiluminescence in Nox1 counter-screen; HRP/luminol/H2O2 chemiluminescence counterscreen; inhibition, % at 6.7 µM; actives 0.4% (n = 16,000); note: reference of the scale not given here
S1P1 ag: activates the human S1P1 receptor; S1P1 agonist cell-based reporter assay; activation, % at 4.5 µM; actives 1.5% (n = 16,000); AID 1044; in the data active = activation above about 80%
Nox1 inhibitor: blocks human NADPH oxidase 1 activity. Q9Y5S8. HT29 cells, luminol chemiluminescence ROS. inhibition, % at 6.7 µM. actives 0.81% (n = 16,000)
Target sequence (Q9Y5S8 whole entry, looked up): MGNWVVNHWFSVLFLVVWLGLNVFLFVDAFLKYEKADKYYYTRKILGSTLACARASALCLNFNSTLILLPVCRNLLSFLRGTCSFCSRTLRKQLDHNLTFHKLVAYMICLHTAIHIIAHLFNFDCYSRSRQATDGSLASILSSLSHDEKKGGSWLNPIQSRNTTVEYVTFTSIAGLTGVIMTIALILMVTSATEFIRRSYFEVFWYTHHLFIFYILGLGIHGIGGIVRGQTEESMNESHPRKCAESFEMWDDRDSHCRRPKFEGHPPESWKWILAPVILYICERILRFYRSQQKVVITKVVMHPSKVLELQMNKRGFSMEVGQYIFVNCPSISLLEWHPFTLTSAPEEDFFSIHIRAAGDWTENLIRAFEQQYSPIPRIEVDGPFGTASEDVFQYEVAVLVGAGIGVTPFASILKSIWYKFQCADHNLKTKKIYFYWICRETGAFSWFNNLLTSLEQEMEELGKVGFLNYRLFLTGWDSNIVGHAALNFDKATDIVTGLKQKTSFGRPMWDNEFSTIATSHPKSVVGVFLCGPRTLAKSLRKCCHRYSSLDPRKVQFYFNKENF
PME-1 Maybr inh: inhibitors of human PME-1 in Maybridge library; Q9Y570; recombinant PME-1, FP-Rh probe fluorescence polarization; inhibition, % at 9 µM; actives 0.5% (n = 16,000); AID 2291; in the data active = inhibition above about 30%
NOTCH agonist: activates NOTCH signaling in reporter cells. NOTCH signaling luciferase reporter cells, luminescence. activation, % at 2.5 µM. actives 0.4% (n = 15,000). AID 434982; in the data active = activation above about 2.2%
Each line names hits and unclear results; the compound was inactive in the other large screens. This is a sample that favours compounds with a hit; in the whole collection about 4% have one here. Cut-off read from the data, not from the text of the source, unless noted: active = inhibition above about 75%; inactive = the rest.

CSc1cccc(NC(=O)CN2CCN(CC(=O)Nc3cccc(SC)c3)CC2)c1	none
CCOc1ccccc1Nc1n[nH]c(=S)s1	Nox1 inhibitor 88
COC(=O)c1sccc1N/N=C1\C(=O)c2ccccc2N(C)S1(=O)=O	none
C=CCn1c(C(C)Oc2ccc(Cl)cc2)n[nH]c1=S (centres undefined)	Luminol counter 94
Cc1oc(C(C)(C)C)cc1C(=O)O	none
O=C(Cc1ccccc1Cl)N/N=C(/C(=O)O)c1ccccc1	PME-1 Maybr inh 38
O=c1oc2ccccc2c2c1Sc1ccccc1N2	none
O=C(N/N=C/c1ccc(O)cc1)N/N=C/c1ccc(O)cc1	Nox1 inhibitor 96
COC(=O)c1cc(C)c(-c2ccc(-c3ccccc3F)cc2)s1	none
S=c1[nH]nc(NCCc2ccc(Cl)cc2)s1	none
O=C(Oc1ccc(-c2csnn2)cc1)c1ccc([N+](=O)[O-])o1	Luminol counter 101
O=C(NCc1c(Cl)cccc1Oc1ccccc1)Nc1ccc(F)cc1	none
CC(=O)Oc1ccc(OC(C)=O)c2c1[C@@H]1C=C[C@H]2CC1	Nox1 inhibitor 81
COc1ccc(OC)c(NC(=O)Nc2ccc(Cl)cc2Cl)c1	none
Cc1[nH]c2ccccc2c1SCc1n[nH]c(=S)n1C	PME-1 Maybr inh 34
CCOC(=O)N/N=C(/CN1C(=O)c2ccccc2C1=O)c1ccc(C(F)(F)F)cc1	none
O=[N+]([O-])c1ccc(OCS(=O)(=O)c2ccc(F)cc2F)c(Cl)c1	none
COc1ccccc1N1CCN(S(=O)(=O)c2ccc(-c3cnoc3)s2)CC1	none
O=C(NNc1cc(Cl)cc(Cl)c1)c1ccc(F)cc1F	Luminol counter 76
CSc1cccc(NC(=S)Nc2cccc(SC)c2)c1	NOTCH agonist 2.5
O=C(CNc1ccc(F)cc1F)Nc1cc(C(F)(F)F)cc(C(F)(F)F)c1	none
CC(=O)Nc1ccc(S(=O)(=O)Oc2ccccc2N2CCCCC2)cc1Cl	none
C=C(C)c1ccccc(=O)c1O	NOTCH agonist 4.9
COc1ccc(OC)c(S(=O)(=O)c2ccc([N+](=O)[O-])cc2Cl)c1	Nox1 inhibitor 89
O=[N+]([O-])c1cc(Br)c(Oc2cncc(Cl)c2)cc1Oc1cncc(Cl)c1	PME-1 Maybr inh 52
Cn1c(=O)c2cc3cc(Cl)ccc3nc2c2c(=O)n(-c3ccccc3)c(=O)n(-c3ccccc3)c21	KOR antag MB 70
Cn1c(SCc2ccccc2)nc2cc(C(F)(F)F)cnc21	none
CCS(=O)(=O)c1ccc(O)c(NC(=O)c2ccccc2C(=O)O)c1	Nox1 inhibitor 96
O=S(=O)(c1ccccc1)N1CCN(c2ncnc3sccc23)CC1	S1P1 ag 92
O=C(NCc1cc(F)cc2c1OCOC2)c1ccc(-c2ccccn2)s1	none
CCOC(=O)c1c(NC(=O)c2ccc([N+](=O)[O-])o2)nc(SC)n1Cc1cccs1	S1P1 ag 87
CC(=O)c1ccccc1NC(C#N)c1ccccc1 (centres undefined)	none
CC(C)(C)n1cnnc1SCc1c(Cl)cccc1Cl	none
NC(=O)C1CCN(C(=O)c2nccnc2C(=O)O)CC1	none
Nc1ccccc1Sc1ccc(Cl)cc1[N+](=O)[O-]	none
CC(=O)OC(C(=O)N(Cc1ccccc1)c1ccccc1)c1ccccc1 (centres undefined)	none
COc1nc(NNC(=O)NS(=O)(=O)c2ccccc2Cl)nc(OC)n1	Nox1 inhibitor 78
O=C(NC1CCS(=O)(=O)C1)c1ccc(-c2ccccn2)s1 (centres undefined)	none
COC(=O)c1sc(C(F)(F)F)c(-c2ccccc2)c1N	S1P1 ag 98
C=CCSc1nnc2n1CCCN2	none
COc1ccc(-n2ncc(NC(=O)N3CCN(c4ccc(C(F)(F)F)cn4)CC3)c2C)cc1	none
CN1c2ccsc2C(=O)/C(=N\Nc2cccc(C(F)(F)F)c2)S1(=O)=O	S1P1 ag 87
CCOc1ccc(N2C(=O)c3cccc4cc([N+](=O)[O-])cc(c34)C2=O)cc1	none (no result: NOTCH agonist)
Cc1ccnc(-n2c(=S)[nH]c3sc(C)c(C)c3c2=O)c1	Luminol counter 100
N#C/C(=C\Nc1ccc2c(c1)OCCO2)C(=O)c1ccc(Cl)cc1	S1P1 ag 85
N#C/C(=C\Nc1cc(C(F)(F)F)cc(C(F)(F)F)c1)S(=O)(=O)Cc1ccc(Cl)cc1	S1P1 ag 100
CS/C(N)=N/C(=S)Nc1cc(Cl)ccc1C	none
FC(F)(F)COc1ccc(OCC(F)(F)F)c(-c2n[nH]c(=S)o2)c1	Luminol counter 87
N#C/C(N)=C(\C#N)N=Cc1ccc(Cl)cc1	none
FC(F)(F)c1cc(-c2cccs2)no1	none
O=C(Nc1ccccc1)Nc1ccccc1Sc1ncc([N+](=O)[O-])s1	none
Cc1sc(-c2ccccc2)nc1CC(=O)NN	none
Cc1ccc(S(=O)(=O)N(C)C)cc1NC(=O)c1ccccc1C(=O)O	none
Cc1nn(-c2ccccc2)nc1CNC(=O)C1=Cc2ccccc2OC1	NOTCH agonist 2.3
CCOC(=O)CSc1c(C)[nH]c2ccccc12	none
O=C1CC2(CCCC2)C(=O)N1CCNc1ncccc1C(F)(F)F	none
Cc1cc(=O)n(CCO)c(=O)[nH]1	none
Cc1onc(-c2ccccc2)c1NC(=O)Nc1ccc(-n2ccc(C(F)(F)F)n2)cc1	S1P1 ag 98
Cc1nc(C(F)(F)F)ccc1C(=O)N1CCN(c2nc3ccc(Cl)cc3s2)CC1	S1P1 ag 88
CSC(=Nc1c(C)nn(C)c1C)NC#N	none
O=c1[nH]c2ccsc2c(=O)n1CCO	Nox1 inhibitor 84
Cc1nnsc1-c1nnc(SCC(=O)Nc2ccc(F)cc2)n1C1CC1	none
CCOC(=O)NS(=O)(=O)c1ccccc1Cl	none
CC(C)n1cc(-c2noc(-c3cccs3)n2)c(=O)n(Cc2ccccc2)c1=O	S1P1 ag 92
COc1cc(N=Cc2ccccc2O)cc(C(F)(F)F)c1	none
N#Cc1c(Cl)cccc1Oc1ccc(S(=O)(=O)NNc2c(Cl)cncc2Cl)cc1	S1P1 ag 108
COc1cc(C(=O)O/N=C(\C)c2ccc(F)cc2)cc(OC)c1OC	none
Cn1nc(C(C)(C)C)cc1C(=O)NCc1ccc2c(c1)CCO2	S1P1 ag 80
COC(=O)c1cnc(NNC(=O)C(Cl)Cl)nc1C(F)(F)F	none
CNC(=S)N(C)NC(=S)Nc1ccc(OC)c(OC)c1	Nox1 inhibitor 84
Cc1ccc(C(=O)NNc2ncnc3cc(C(C)(C)C)sc23)cc1	none
O=S(=O)(CCS(=O)(=O)c1ccccn1)c1ccc(Cl)cc1	none
Nc1nc(NCc2c(Cl)cccc2Oc2ccccc2)n[nH]1	Nox1 inhibitor 84
CCOC(=O)c1c(C)nsc1N/N=C(\C#N)C(=O)c1ccc(Cl)cc1	S1P1 ag 113 (no result: NOTCH agonist)
O=C(/C=C/c1cc(-c2ccccc2)c(C(F)(F)F)s1)c1cccs1	KOR antag MB 63, S1P1 ag 100 (no result: NOTCH agonist)
COC(=O)c1cnc(NNS(=O)(=O)c2ccc(Cl)cc2)nc1C(F)(F)F	Nox1 inhibitor 98

Source: PubChem (The Scripps Research Institute Molecular Screening Center)
